The record followed here is PubChem BioAssay (NCI).

The panel holds about 79,000 compounds, 15% with a hit somewhere; the sample as a whole holds those more often. Active and inactive are the calls of the source. Cut-off read from the data, not from the text of the source: active = growth inhibition above about 70%; inactive = the rest.

A short description of the assay: NCI Yeast Anticancer Drug Screen. Data for the bub3 strain (AID 167). The following applies: S. cerevisiae bub3 mutant strain, at 50.0 µM, hits give high values. As to the method:
Growth inhibition of yeast strains with defined genetic alterations is measured as a screen for potential anti-cancer activity. Selected strains with alterations in DNA damage repair or cell cycle control were exposed to compounds and growth inhibition was measured relative to vehicle treated controls. The strain used in this assay is bub3
`Nc1ccc(S(=O)(=O)n2c(=O)oc3cc(Cl)ccc32)cc1`: the growth inhibition was 14.1% (inactive).
For the compound `O=C(O)CCCC[P+](c1ccccc1)(c1ccccc1)c1ccccc1`, the growth inhibition was 35.3% (inactive).
Regarding `COc1cc(C=Nc2cc(Cl)c(N=O)c(Cl)c2)ccc1N(CCCCl)CCCCl`, the growth inhibition was 2.2% (inactive).
Then `CC(C)CC(=O)OC1=C(O)C(=O)C(OC(=O)CC(C)C)=C(O)C1=O`, with 0.1% (inactive); and `FC(F)(F)C(c1ccc(Cl)cc1)c1ccc(Cl)cc1`, with 5.95% (inactive).
For the compound `CNC(=O)c1nnn(Cc2ccc(OC)cc2)c1Cl`, the growth inhibition is -1.3% (inactive).
With `O=c1[nH]c2cc([N+](=O)[O-])ccc2nc1/C=C(\O)c1ccccc1`, the growth inhibition was -1.8% (inactive).
For the compound `CCOc1ccc(C(C)(CC)c2cc3c(cc2OC)OCO3)cc1` (stereo not given), the growth inhibition is -20.1% (inactive).
As to `O=S(=O)(/C=C/c1ccc(F)cc1)Cc1ccccc1`, the growth inhibition was -4% (inactive).
For `COc1ccc(-c2c([O-])oc(-c3ccccc3)[n+]2C)cc1`, the growth inhibition was 3.1% (inactive).
As for `CC(CN(C)C)Oc1ccc2c(c1)C(=O)C(C)C2` (stereo not given), the growth inhibition was 22.1% (inactive).
With `CCCCCCCCCCCCCCCCCC(=O)OCC1CO1` (stereo not given), the growth inhibition is 18.9% (inactive).
For `CCCCCCCCCCCCCCCc1nnc(SC)s1`, the growth inhibition was -3.15% (inactive).
Then `C[n+]1c2ccccc2c(CNC(CCC(N)=O)C(=O)O)c2ccccc21` (stereo not given), with 73.3% (active).
Regarding `O=C(O)CSCC(=O)c1ccccc1`, the growth inhibition was -53.4% (inactive).
As to `CCOc1ccc(Nc2nc(C)c(C(=O)CC(=O)C(=O)Nc3ccc(C(C)C)cc3C(C)C)s2)cc1`, the growth inhibition is -20% (inactive).
For `O=[N+]([O-])c1ccc(SN2CCCCC2CC2CCCCC2)c([N+](=O)[O-])c1` (stereo not given) the value was 1.3% (inactive); for `Cc1cc(C)c(S(=O)(=O)ONC(=O)OC(C)(C)C)c(C)c1`, 11.2% (inactive); for `CCCCNC(=O)/N=C/c1c(O)c2ccccc2oc1=O`, -42.5% (inactive).
As to `CCOc1ccc2[nH]c(C)c(CC(=O)O)c2c1`, the growth inhibition was 9.3% (inactive).
With `COc1ccc2nc3cc(Cl)ccc3c(NCCCNCCCNc3c4ccc(Cl)cc4nc4ccc(OC)cc34)c2c1`, the growth inhibition is -6% (inactive).
For `C[C@H]1C(=O)CCC2[C@]3(C)CCC4(CO)[C@@H]5CC(C)(C)C(=O)C[C@]5(C)CC[C@]4(C)C3CC[C@@]21C` (stereo not given in full) the value was -40.9% (inactive); for `CC(C)(C)C(=O)Oc1ccc[nH]c1=O`, -13.7% (inactive).
As for `NC(=O)NC(=O)c1ccco1`, the growth inhibition is -1.3% (inactive).
On to `CCOC(=O)c1c(-c2ccccc2)n2c3c(cccc13)CC2`, for which the growth inhibition was 6.55% (inactive).
As to `Cc1cc(=O)oc2c(C)c3oc4c(c3cc12)CN(C)CC4`, the growth inhibition is 13.9% (inactive).
Regarding `N#CCCn1nc(SCc2ccccc2)c(=O)[nH]c1=O`, the growth inhibition is -1.65% (inactive).
For `CC1(C)CN(CCO)C(C)(C)CN1`, the growth inhibition was -19.8% (inactive).
For `COc1ccc(O)c(/C=N\N=C\c2cc(OC)ccc2O)c1` the value was 22.9% (inactive); for `CCCCCCCCC(=O)OCC(=O)c1ccc(-c2ccccc2)cc1`, 3.3% (inactive); for `CCOC(=O)CCCCCC(C(=O)OCC)c1nc2ccccc2[nH]c1=O` (stereo not given), 11.1% (inactive).
For the compound `Cc1ccc(/C(C#N)=C/c2cccc([N+](=O)[O-])c2)cc1`, the growth inhibition is -17.4% (inactive).
On to `N#Cc1nc(CC(=O)c2ccccc2Cl)c(CC(=O)c2ccccc2Cl)nc1C#N`, for which the growth inhibition was 13.4% (inactive).
As for `COc1cc([C@@H]2OC[C@@H]3C(c4cc(OC)c5c(c4)OCO5)OC[C@@H]32)cc(OC)c1OC` (stereo not given in full), the growth inhibition is 4.3% (inactive).
Take `O=S(=O)(O)c1cc(N=Nc2cc(S(=O)(=O)O)c3cccnc3c2O)ccc1/C=C/c1ccc(N=Nc2cc(S(=O)(=O)O)c3cccnc3c2O)cc1S(=O)(=O)O.[Cu+2].[Na+]`: the growth inhibition is -11.2% (inactive).
Regarding `Cc1cc(CC(N)C(=O)O)ccc1O` (stereo not given), the growth inhibition is 0.5% (inactive).
For the compound `C1=NN=C2C=C3CCc4ccccc4C3CC12` (stereo not given), the growth inhibition was -15.9% (inactive).
In the case of `CC(=O)N(C)c1ccc(N)cc1`, the growth inhibition is 31.8% (inactive).
For the compound `Cc1cc(N(CCC#N)S(=O)(=O)c2ccccc2)ccc1/C=C1\N=C(c2ccc(Cl)cc2)OC1=O`, the growth inhibition was -2.7% (inactive).
Consider `CCOC(=O)C1CCN(S(=O)(=O)c2ccccc2)CC1`, for which the growth inhibition was 18.6% (inactive).
